Laboratory results: PubChem BioAssay (NCATS)
Results filed as inconclusive are left out. Active and inactive are the calls of the source. Calls follow the shape of the dose curve; as a rule, active = well fitted curve in the direction sought with a large enough effect; inconclusive = small, poorly fitted or top-dose-only effect, or another doubt; inactive = no such curve, though single readings can be large; an effect the other way counts as inactive or inconclusive. Where a SMILES comes first, the peptide text is derived from it. [ ]: non-standard residue; d: D form. ξ: configuration not given here. ξLac(3-iPr) = CC(C)CC(O)C(=O)O; NMeV = CN[CH](C(=O)O)C(C)C; NMeA = CN[CH](C)C(=O)O; βAla = NCCC(=O)O

Key:
[1] = P-glycoprotein substrates identified in KB-8-5-11 adenocarcinoma cell line, qHTS therapeutic library screen (AID 1346987); also: nearly all actives have a fitted effect of over 65% in size; also: potency is read from the fitted curve at half-maximal effect
Summary of the method: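 P-gp-mediated resistance screen: KB-8-5-11 cells treated 72 h with compounds in dose-response. CellTiter-Glo viability.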

[2] = system: Zika virus NS2B-NS3 protease (unlinked complex); experiment: Primary screen GU Rhodamine qHTS for Zika virus inhibitors: Unlinked NS2B-NS3 protease assay (AID 1347159); also: % is scaled to controls: 0 for no effect and ±100 for the full control effect; nearly all actives have a fitted effect of over 60% in size
Summary of the method: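 Percent inhibition derives from the 15-min fluorescence change (ex 480, em 540 nm), normalized to no-enzyme and no-inhibitor wells. Reactions contained 25 nM NS2B-NS3 complex and 1.5 microM substrate in 10 mM Tris-HCl pH 8.0.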

[3] = system: Zika virus NS2B-NS3 protease (linked construct); experiment: Primary screen NINDS Rhodamine qHTS for Zika virus inhibitors (AID 1347160); also: nearly all actives have a fitted effect of over 55% in size
Summary of the method: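 In 10 mM Tris-HCl pH 8.0 containing 0.01% Tween 20, linked NS2B-NS3 protease (25 nM final) is exposed to test compounds for 15 min. Cleavage of 1.5 microM Rhodamine110 substrate is tracked by fluorescence over 15 min.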

[4] = target: Calcium and integrin-binding protein 1 (Homo sapiens) (UniProt Q99828); experiment: Primary qHTS for Identification of Calcium Integrin Binding Protein 1 (CIB1) Competitor (AID 1508620);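 also: GST tagged CIB1 binding a fluorescein labelled alphaIIb integrin peptide tracer; top concentration of the series differs between compounds; % is scaled to controls: 0 for no effect and ±100 for the full control effect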
Sequence of Calcium and integrin-binding protein 1 (Homo sapiens) (Q99828 whole entry, looked up): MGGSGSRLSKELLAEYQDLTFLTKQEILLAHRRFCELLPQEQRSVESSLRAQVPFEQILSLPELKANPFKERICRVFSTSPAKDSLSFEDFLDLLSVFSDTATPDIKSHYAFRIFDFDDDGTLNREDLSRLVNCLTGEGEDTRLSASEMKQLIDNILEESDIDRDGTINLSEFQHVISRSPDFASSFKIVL
Summary of the method: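 Fluorescence polarization competition: CIB1-GST (1 uM final) preincubated with compound 15 min at room temperature, then FITC-labeled alphaIIb peptide (100 nM final) added for another 15 min. Polarization read at Ex 480/Em 540.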

[5] = Primary qHTS for inhibitors of nuclear receptor binding SET domain protein 2 (NSD2) in an isogenic RCH-ACV NSD2 p.E1099K mutant (9B) (AID 1645876); also: nearly all actives have a fitted effect of over 70% in size; also: potency is read from the fitted curve at half-maximal effect
[6] = Primary qHTS for inhibitors of nuclear receptor binding SET domain protein 2 (NSD2) in an RCH-ACV wild type WT cells (2C) (AID 1645877); also: nearly all actives have a fitted effect of over 70% in size; also: potency is read from the fitted curve at half-maximal effect
[7] = target: Glutathione peroxidase 1 (Homo sapiens) (UniProt P07203); experiment: Primary qHTS Assay for Inhibitors of Recombinant Selenoprotein Glutathione Peroxidase 1 (GPX1) (AID 1845191); also: nearly all actives have a fitted effect of over 65% in size
Sequence of Glutathione peroxidase 1 (Homo sapiens) (P07203 whole entry, looked up): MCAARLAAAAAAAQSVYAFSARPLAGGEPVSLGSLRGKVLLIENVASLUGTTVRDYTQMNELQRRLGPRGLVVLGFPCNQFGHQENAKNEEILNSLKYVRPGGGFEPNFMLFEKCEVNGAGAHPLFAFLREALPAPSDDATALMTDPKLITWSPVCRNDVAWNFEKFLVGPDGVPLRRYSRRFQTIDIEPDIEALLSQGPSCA
Summary of the method: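 Recombinant GPX1 (10 nM final) was preincubated with compound for 30 min at room temperature, then reacted with 1 mM GSH, 0.5 mM CHP, 0.5 mM NADPH and 100 nM glutathione reductase; NADPH fluorescence (340/450 nm) was read at 0 and 15 min.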

[8] = target: Phospholipid hydroperoxide glutathione peroxidase GPX4 (Homo sapiens) (UniProt P36969); experiment: Primary qHTS Assay for Inhibitors of Recombinant Selenoprotein Glutathione Peroxidase 4 (GPX4) (AID 1845192); also: % is scaled to controls: 0 for no effect and ±100 for the full control effect; nearly all actives have a fitted effect of over 65% in size
Sequence of Phospholipid hydroperoxide glutathione peroxidase GPX4 (Homo sapiens) (P36969 whole entry, looked up): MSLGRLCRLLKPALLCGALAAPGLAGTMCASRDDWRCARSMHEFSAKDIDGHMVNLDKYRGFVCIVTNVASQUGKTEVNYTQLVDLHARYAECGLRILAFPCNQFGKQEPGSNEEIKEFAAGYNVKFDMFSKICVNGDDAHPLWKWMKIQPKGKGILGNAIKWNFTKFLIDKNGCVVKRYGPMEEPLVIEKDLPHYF
Summary of the method: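 GR-coupled readout: 100 nM GR, 1 mM GSH, 0.5 mM NADPH; NADPH fluorescence (ex 340/em 450 nm) read at t=0 and after 15 min RT. GPX4 200 nM, preincubated 30 min with compound; substrate 0.5 mM CHP.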

[9] = target: Luciferin 4-monooxygenase (Photinus pyralis) (UniProt P08659); experiment: Primary firefly luciferase (FLuc) qHTS assay for identification of artifact compounds. (AID 1845220); details: outcome: dose series up to 54.1 µM unless noted; also: nearly all actives have a fitted effect of over 60% in size
Summary of the method: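 In this counter-screen for luciferase artifacts, test compounds met substrate (10 uM each luciferin and ATP) before 10 nM enzyme started the reaction. Light output was measured 5 min later.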

[10] = system: Nanoluciferase (engineered Oplophorus gracilirostris luciferase); experiment: Primary Nanoluciferase (NLuc) qHTS assay for identification of artifact compounds. (AID 1845222);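 also: NLuc secreted into diluted conditioned medium of S16 cells; 0% = DMSO and -100% = no enzyme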
Summary of the method: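 Using secreted nanoluciferase in S16 culture medium (0.22 um filtered, 1:55 dilution), compounds were preincubated 15 min at RT. Signal was generated with Nano-Glo reagent (1:100) over 5 min.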

[11] = Primary redox qHTS assay for identification of artifact compounds. (AID 1845223);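 also: 0% = DMSO and 100% = reference compound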
Summary of the method: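 Amplex Red (25 uM) and HRP (250 mU/mL) in HBSS, with compounds for 15 min, then 250 uM DTT for 30 min, room temperature, dark. Fluorescence 525/598 nm read; normalized to DMSO and 10 uM DA3003; Hill fit.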

KB-3-1 = experiment: Cytotoxic Profiling of Annotated Libraries Using Quantitative High-Throughput Screening (AID 1296008); details: Five cell lines viability, CellTiter-Glo ATP luminescence, 48-72 h; max response: stronger effect = lower value; also: nearly all actives have a fitted effect of over 60% in size; also: potency is read from the fitted curve at half-maximal effect; as to max response: % is scaled to controls: 0 for no effect and ±100 for the full control effect
Summary of the method: (§1)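 Compounds were pin-transferred onto cells and incubated 48 or 72 hr at 37 degree Celsius, 95% humidity. CellTiter-Glo was added, plates sat 10 min at room temperature, then ATP-coupled luminescence was imaged as the viability read-out.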

CRL-7250 = normal cell line; experiment: qHTS assay to identify novel small-molecules to repurpose for Merkel cell carcinoma treatment (AID 1296009); details: MCC and control cell lines, CellTiter-Glo viability, 72 h; series mostly up to 92 µM
Summary of the method: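 Cells exposed to NPC (8-point) and MIPE (11-point) compound dilutions for 72 hr at 37 degree celsius; viability read by CellTiter-Glo luminescence, normalized to no-cell and DMSO in-plate controls.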

JEG-3 = experiment: Primary qHTS to identify gynecologic anti-cancer compounds using libraries of approved drugs and bioactive compounds (AID 1345084); details: Gynecologic cancer cell panel viability, ATPlite luminescence, 48 h; series mostly up to 57.5 µM; also: nearly all actives have a fitted effect of over 55% in size; also: potency is read from the fitted curve at half-maximal effect
Summary of the method: (§2)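 Luminescence from the ATPlite ATP-monitoring reagent indicates viable cell number; lower signal means cytotoxicity. Cells received compound 16 h after seeding and were exposed for 48 h across five concentrations.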

[12] = Primary fluorescence-based thiol-reactive (MSTI) qHTS assay for identification of artifact compounds. (AID 1845221);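 also: thiol-reactive compounds lower the probe fluorescence signal; nearly all actives have a fitted effect of over 65% in size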
Summary of the method: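 Compounds were incubated 1 h at room temperature in the dark with the MSTI probe (4 uM) in PBS pH 7.4, 2% DMSO. Signals were normalized between Acetyl-MSTI and MSTI.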

HaCat = experiment: Cytotoxic Profiling of Annotated Libraries Using Quantitative High-Throughput Screening (AID 1296008); details: Five cell lines viability, CellTiter-Glo ATP luminescence, 48-72 h; max response: stronger effect = lower value; also: nearly all actives have a fitted effect of over 60% in size; also: potency is read from the fitted curve at half-maximal effect; as to max response: % is scaled to controls: 0 for no effect and ±100 for the full control effect
Summary of the method: as §1

CASKI = experiment: Primary qHTS to identify gynecologic anti-cancer compounds using libraries of approved drugs and bioactive compounds (AID 1345084); details: Gynecologic cancer cell panel viability, ATPlite luminescence, 48 h; series mostly up to 57.5 µM; also: nearly all actives have a fitted effect of over 55% in size; also: potency is read from the fitted curve at half-maximal effect
Summary of the method: as §2

OV90 = experiment: as above; details: Gynecologic cancer cell panel viability, ATPlite luminescence, 48 h; series mostly up to 57.5 µM
Summary of the method: as §2

Fc1cc(F)c2c(c1)[C@H]1C=CC[C@H]1C(c1cccnc1)N2 (some centres undefined)
active: Potency [1] 4.61 µM | Potency [5] 6.49 µM | Potency [6] 8.17 µM | Potency (KB-3-1) 4.11 µM | Potency (CRL-7250) 4.61 µM | Potency (JEG-3) 25.1 µM
inactive: Potency [2] | Potency [3] | Potency [4] | Potency [7] | Potency [8] | outcome [9] | Potency [10] | Potency [11]

CC1=CC2/C=C(\C)CCC(O)C(O)/C=C/C(=O)C23C(=O)NC(CC(C)C)C3C1C (centres undefined)
active: Potency [5] 2.24 µM | Potency [6] 2 µM
inactive: Potency [3] | Potency [4] | Potency [7] | Potency [8] | outcome [9] | Potency [12] | Potency [10] | Potency [11]

Cc1cccc(NC(=O)c2ccc(C(F)(F)F)cc2C(=O)O)n1
inactive: Potency [1] | Potency [2] | Potency [3] | Potency [4] | Potency [5] | Potency [6] | Potency [7] | Potency [8] | outcome [9] | Potency [12] | Potency [10] | Potency [11] | outcome (HaCat) | outcome (KB-3-1) | Potency (CASKI) | Potency (OV90)

NNC(=O)c1nn(Cc2ccc(Cl)cc2Cl)c2ccccc12
inactive: Potency [1] | Potency [2] | Potency [3] | Potency [4] | Potency [7] | Potency [8] | outcome [9] | Potency [12] | Potency [10] | Potency [11] | max response (HaCat) 3.64% | Potency (CASKI) | Potency (JEG-3) | Potency (OV90)

CCCCCn1cc(C(=O)Cc2ccccc2OC)c2ccccc21
inactive: Potency [2] | Potency [3] | Potency [7] | Potency [8] | outcome [9] | Potency [12] | Potency [10] | Potency [11] | max response (HaCat) -10.3% | Potency (CASKI) | Potency (JEG-3) | Potency (OV90)

CC(=O)O[C@H]1C(=O)[C@]2(C)C(O)C[C@H]3OC[C@@]3(OC(C)=O)[C@H]2[C@H](OC(=O)c2ccccc2)[C@]2(O)C[C@H](O)C(C)=C1C2(C)C (some centres undefined)
inactive: Potency [1] | Potency [2] | Potency [3] | Potency [4] | Potency [7] | Potency [8] | outcome [9] | Potency [10] | Potency [11] | max response (HaCat) -29.4% | Potency (JEG-3) | Potency (OV90)
active: Potency [6] 5.41 µM

C[C@]12CC[C@H](O[C@@H]3O[C@H](CO)[C@@H](O)[C@H](O)[C@H]3O)CC1CC[C@@H]1C2CC[C@]2(C)[C@@H](C3=CC(=O)OC3)CC[C@]12O (some centres undefined)
inactive: Potency [2] | Potency [3] | Potency [4] | Potency [7] | outcome [9] inactive [at 25.7 µM] | Potency [12] | Potency [10] | Potency [11] | Potency (OV90)
active: Potency [1] 6.32 µM | Potency [5] 2.52 µM | Potency [6] 3.17 µM

COc1ccc(C(C)(C)C)cc1CN[C@H]1C2CCN(CC2)[C@H]1C(c1ccccc1)c1ccccc1
inactive: Potency [2] | Potency [3] | Potency [4] | Potency [7] | Potency [8] | outcome [9] | Potency [12] | Potency [10] | Potency [11] | Potency (CASKI) | Potency (JEG-3) | Potency (OV90)
active: Potency [1] 18.4 µM | Potency [5] 6.49 µM | Potency [6] 6.49 µM | Potency (HaCat) 18.4 µM

C/C=C(\C)C(=O)O[C@@H]1[C@@H](C)[C@]2(O)C3C=C(C)C(=O)[C@@]3(O)CC(CO)=C[C@H]2C2C(C)(C)[C@@]21OC(=O)C(C)CC (some centres undefined)
inactive: Potency [1] | Potency [2] | Potency [3] | Potency [4] | Potency [7] | Potency [8] | outcome [9] | Potency [12] | Potency [10] | Potency [11] | outcome (HaCat) | outcome (KB-3-1) | Potency (CASKI) | Potency (OV90)

COC[C@]12CN(C)C3C4[C@H](OC)[C@H]1C3(C(OC)C[C@H]2O)[C@H]1C[C@@]2(O)[C@H](OC(=O)c3ccccc3)[C@@H]1[C@]4(O)[C@@H](O)[C@@H]2OC (some centres undefined)
inactive: Potency [1] | Potency [2] | Potency [3] | Potency [4] | Potency [5] | Potency [6] | Potency [7] | Potency [8] | outcome [9] | Potency [12] | Potency [10] | Potency [11] | max response (HaCat) -14.8% | max response (KB-3-1) -0.453%

CCC(C)C1NC(=O)C2CCCN2C(=O)C(CC(C)C)OC(=O)CCNC(=O)C(C)N(C)C(=O)C(C(C)C)N(C)C1=O (centres undefined) (cyclo([ξLac(3-iPr)]PI[NMeV][NMeA][βAla]); configuration not given here)
active: Potency [5] 2.71 µM | Potency [6] 1.92 µM | Potency (OV90) 3.98 µM
inactive: Potency [1] | Potency [2] | Potency [3] | Potency [4] | Potency [7] | Potency [8] | outcome [9] | Potency [12] | Potency [10] | max response (HaCat) -9.99% | Potency (CASKI)
